Experimental data from PubChem BioAssay (NCATS).
Values without a mark were called inactive. Records with an inconclusive call do not appear. Entries that show only a call come without a potency. Active and inactive are the calls of the source. Calls come from the whole dose curve; as a rule, active = well fitted curve in the direction sought with a large enough effect; inconclusive = small, poorly fitted or top-dose-only effect, or another doubt; inactive = no such curve, though single readings can be large; an effect the other way counts as inactive or inconclusive.

Experiments:
[1] = HPAF-II 24hr Apoptosis Induction qHTS against the NCATS CANVASS Library (AID 1347356)
Procedure, shortened: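 Caspase-Glo 3/7 luminescence, read after 15 min room-temperature development, measures apoptosis in HPAF-II cells treated 24 h at 37 degrees C with an 11-point concentration series; 500 cells/well; doxorubicin control.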

[2] = HEK293 24hr Apoptosis Induction qHTS against the NCATS CANVASS Library (AID 1347359)
Procedure, shortened: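 Caspase-3/7 activation measured as luminescence from the DEVD-based Caspase-Glo reagent, 15 min at room temperature, following 24-hour compound treatment of HEK293 cells.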

[3] = HPAF-II 18hr Apoptosis Induction qHTS against the NCATS CANVASS Library (AID 1347360)
Procedure, shortened: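 HPAF-II cells at 500/well were exposed for 18 h at 37 C to an 11-point compound series. Caspase-3/7 activity was read by Caspase-Glo luminescence after 15 min at RT.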

[4] = system: NAD(P)H diaphorase (Clostridium kluyveri); assay: Diaphorse counterscreen qHTS: Assay Interference Panel against the NCATS CANVASS Library (AID 1347362)
Procedure, shortened: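 Counterscreen for coupling-enzyme interference: resorufin fluorescence from resazurin/NADH turnover, read after 5 min at room temperature. Compounds were tested over an 11-point series after 15 min dark preincubation with diaphorase in PBS-Tween.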

[5] = qHTS for ATAD5 Agonist screened against the NCATS CANVASS Library (AID 1347367);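 note: luciferase reporter driven by ATAD5 which rises upon DNA damage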; note: potency is the fitted concentration of half-maximal effect
Procedure, shortened: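 Luciferase reporter under ATAD5 control, stably integrated in HEK293T cells (2000/well). Compounds (11 points) incubated 16 h at 37C; viability read first by CellTiter-Fluor, then luminescence reporting ATAD5 activation. MMS positive control.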

[6] = G06 Cancer Cell Toxicity qHTS against the NCATS CANVASS Library (AID 1347368); note: nearly all actives have a fitted effect of over 60% in size; note: potency is the fitted concentration of half-maximal effect
Procedure, shortened: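 Viability measured by CellTiterGlo ATP luminescence after 72 hr at 37C, 5% CO2. Canine G06 glioma cells plated at 500/well. Compounds tested as 11-point qHTS titrations.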

[7] = J3T Cancer Cell Toxicity qHTS against the NCATS CANVASS Library (AID 1347371); note: potency is the fitted concentration of half-maximal effect
Procedure, shortened: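 Cytotoxicity read as CellTiterGlo ATP luminescence after 72 h incubation (37C, 5% CO2) of J3T canine glioma cells (500/well) with an 11-point compound series.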

[8] = biological target: Nuclear receptor subfamily 1 group I member 3 (Homo sapiens) (UniProt Q14994); assay: qHTS for Constitutive Androstane Receptor (CAR) Antagonist screened against the NCATS CANVASS Library (AID 1347372); note: potency is the fitted concentration of half-maximal effect
Procedure, shortened: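 Antagonist mode: compound added alongside 50 nM CITCO to HepG2-hCAR-CYP2B6 reporter cells, 24hr at 37C. Viability by CellTiter-Fluor fluorescence, then CAR-driven luciferase by ONE-Glo luminescence.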

[9] = biological target: Nuclear receptor subfamily 1 group I member 3 (Homo sapiens) (UniProt Q14994); assay: qHTS for Constitutive Androstane Receptor (CAR) Agonist screened against the NCATS CANVASS Library (AID 1347373);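 note: every well also contained 1.5 µM PK11195 alongside the test compound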
Procedure, shortened: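 Agonist mode with 1.5uM PK11195 present: compounds for 24hr on HepG2-hCAR-CYP2B6 cells. CellTiter-Fluor fluorescence (ex 405, em 540 nm) gives viability; ONE-Glo luminescence reports CAR activation.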

[10] = qHTS for Hypoxia signaling pathway (HIF-1) agonists against the NCATS CANVASS Library (AID 1347375)
Procedure, shortened: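 Beta-lactamase reporter under HRE control in ME-180 cells; compounds (11-point qHTS series) added after 5 hrs plating, then 17 hrs at 37C. FRET substrate read after 2 hr; same-well CellTiter-Glo luminescence gave viability and normalization.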

[11] = 10-beta competent E. coli microbial cell viability qHTS against the NCATS CANVASS Library (AID 1347376); note: series mostly up to about 46 µM
Procedure, shortened: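 Read-out: BacTiter-Glo ATP luminescence, taken 20 min after reagent addition. Beforehand, 10-beta competent E. coli at 0.2 OD had been incubated overnight at 37C with compounds at 11 concentrations.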

[12] = qHTS for H2AX Agonists against the NCATS CANVASS Library (AID 1347378); note: potency is the fitted concentration of half-maximal effect
Procedure, shortened: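 CHO-K1 cells (1000/well, overnight at 37C) exposed to compounds at several concentrations for 3 hr at 37C, 0.76% DMSO final. Lysates read by TR-FRET (phospho-H2AX S139 Eu-cryptate antibody / H2AX-d2 antibody) after 24 hr at room temperature; 665/615 nm ratio.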

[13] = Inflammasome Signaling qHTS Counterscreen: IL-1-beta AlphaLISA counterscreen against the NCATS CANVASS Library (AID 1347381);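 note: cell-free check with purified IL-1β in medium and no THP-1 cells; series mostly up to about 57 µM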
Procedure, shortened: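 Purified IL-1-beta (4 pg/well) + compound, 11-pt conc. series; acceptor beads 6 ug/mL + biotin-Ab 0.6 nM final, 1 h RT; SA-donor 24 ug/ml final, 30 min dark RT; read ex 680/em 615.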

[14] = Cytotoxicity qHTS for assessment of Hepg2 cells membrane integrity screened against the NCATS CANVASS Library (AID 1347387)
Procedure, shortened: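 Membrane damage quantified as fluorescent LDH-release signal (ex 560, em 590 nm) in HepG2 cells treated 5 hr at 37C. qHTS format, 11 concentrations spanning 0.59 nM - 46 uM final, cells plated at 2000 per well the night before.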

[15] = qHTS assay for small molecule disruptors of mitochondrial membrane potential screened against the NCATS CANVASS Library (AID 1347389); note: nearly all actives have a fitted effect of over 60% in size; note: potency is the fitted concentration of half-maximal effect
Procedure, shortened: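 Mitochondrial membrane potential in HepG2: 1 h compound treatment (11-point concentration series), 30 min m-MPI dye at 37C, then dual fluorescence of J-aggregates (ex 540/em 590) and monomers (ex 490/em 535); lower red/green ratio indicates depolarization.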

[16] = Secretion counterscreen for inhibitors of the SERCaMP assay screened against the NCATS CANVASS Library (AID 1347390);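 note: light from luciferase secreted into medium read as a measure of general secretion; series mostly up to about 77 µM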
Procedure, shortened: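 SH-SY5Y cells with constitutively secreted GLuc reporter, 1000 cells/well, treated 20 h at 37C with compounds at 0.001 - 77 uM final; secreted luciferase read as luminescence after coelenterazine; Brefeldin A as positive control.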

[17] = qHTS for activators of dead-cell proteases activity screened against the NCATS CANVASS Library (AID 1347392);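 note: luminescence from protease leaking out of membrane-damaged cells cleaving impermeant substrate; rising signal means more cytotoxicity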
Procedure, shortened: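 Luminescent dead-cell protease readout (AAF-aminoluciferin, 15 min, room temperature) after 5 h compound treatment of HepG2 cells (2000/well, pre-attached 18 h). Eleven concentrations.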

[18] = Vero-766 cells viability qHTS against the NCATS CANVASS Library: Counterscreen for Zika virus inhibition assay (AID 1347394); note: nearly all actives have a fitted effect of over 60% in size; note: potency is the fitted concentration of half-maximal effect
Procedure, shortened: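 Vero 766 cells (1000/well), without Zika virus, were exposed to compounds for 72 h at 37C. Viability was measured by CellTiter Glo luminescence. Media-only wells served as 100% inhibition.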

[19] = qHTS for ATAD5 Antagonist screened against the NCATS CANVASS Library (AID 1347370);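 note: HEK293T cells carrying an ATAD5 luciferase reporter co-treated with 10 µM 5-fluorouridine; series mostly up to about 46 µM; nearly all actives have a fitted effect of over 65% in size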
Procedure, shortened: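 Compounds (11-point) co-dosed with 10 µM 5-FUrd for 16 h at 37 °C onto HEK293T-ATAD5 luciferase reporter cells. Viability measured by CellTiter-Fluor fluorescence, then ATAD5 reporter signal by luminescence.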

[20] = qHTS for Activators of p53 Stress Response Pathway screened against the NCATS CANVASS Library (AID 1347388); note: potency is the fitted concentration of half-maximal effect
Procedure, shortened: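 Beta-lactamase reporter driven by p53 response elements in HCT-116 cells, read as the 460 nm/530 nm emission ratio after CCF4 loading, following 16 h of exposure to an 11-point series. Cell viability was measured in the same wells by CellTiter-Glo luminescence.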

Nuclear receptor subfamily 1 group I member 3 (Homo sapiens), sequence (Q14994 whole entry, looked up): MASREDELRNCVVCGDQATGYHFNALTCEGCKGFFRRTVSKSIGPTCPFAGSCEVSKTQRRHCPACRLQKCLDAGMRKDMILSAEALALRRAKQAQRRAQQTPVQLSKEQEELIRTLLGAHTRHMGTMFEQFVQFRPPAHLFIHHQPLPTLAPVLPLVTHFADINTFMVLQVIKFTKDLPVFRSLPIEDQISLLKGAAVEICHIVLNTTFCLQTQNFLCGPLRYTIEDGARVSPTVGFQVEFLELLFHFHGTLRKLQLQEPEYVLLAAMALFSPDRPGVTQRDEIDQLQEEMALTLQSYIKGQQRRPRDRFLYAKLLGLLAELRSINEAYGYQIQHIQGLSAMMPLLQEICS

What does the source list for `CC(C)C[C@@H]1c2c(O)c(C=O)c(O)c(C=O)c2O[C@]2(C)C=C[C@@H](C(C)C)C[C@H]12`?
outcome [1]: inactive; Potency [2]: inactive; Potency [3]: inactive; Potency [4]: inactive; Potency [5]: inactive; Potency [6]: inactive; Potency [7]: inactive; Potency [8]: inactive; Potency [9]: inactive; outcome [10]: inactive; outcome [11]: inactive; Potency [12]: inactive; outcome [13]: inactive; outcome [14]: inactive; Potency [15]: inactive; Potency [16]: inactive; Potency [17]: inactive; Potency [18]: inactive

Which results are given for `CCC(=O)CCCCC[C@@H]1NC(=O)[C@H]2CCCCN2C(=O)[C@H](C(C)C)NC(=O)[C@H](Cc2cn(OC)c3ccccc23)NC1=O`?
outcome [1]: inactive; Potency [2]: inactive; Potency [3]: inactive; Potency [4]: inactive; Potency [5]: 3.31 µM (active); Potency [6]: 4.69 µM (active); Potency [19]: inactive; Potency [7]: 11.8 µM (active); Potency [8]: 11.7 µM (active); Potency [9]: inactive; outcome [10]: inactive; outcome [11]: inactive; outcome [13]: inactive; outcome [14]: inactive; Potency [15]: inactive; Potency [16]: inactive; Potency [17]: inactive; Potency [18]: 5.88 µM (active)

What does the source list for `O[C@H]1c2ccccc2-c2c3c(cc4c2[C@@H]1NCC4)OCO3`?
outcome [1]: inactive; Potency [2]: inactive; Potency [3]: inactive; Potency [5]: inactive; Potency [6]: 16.6 µM (active); Potency [7]: inactive; Potency [8]: 16.6 µM (active); Potency [9]: inactive; outcome [10]: inactive; outcome [11]: inactive; Potency [12]: inactive; outcome [14]: inactive; Potency [20]: 13.2 µM (active); Potency [17]: inactive; Potency [18]: 20.9 µM (active)

Which results are given for `Cc1occ2c1C(=O)c1c(cc(O)c(O)c1O)C2=O`?
outcome [1]: inactive; Potency [2]: inactive; Potency [3]: inactive; Potency [5]: inactive; Potency [19]: inactive; Potency [7]: inactive; Potency [8]: inactive; Potency [9]: inactive; outcome [10]: inactive; Potency [12]: 24.4 µM (active); outcome [13]: inactive; outcome [14]: inactive; Potency [20]: 11.7 µM (active); Potency [15]: 7.41 µM (active); Potency [16]: inactive; Potency [17]: inactive

Which outcome [1] does the source give for `C/C=C(/C)c1c(Cl)c(O)c(C)c2c1Oc1c(Cl)c(O)c(Cl)c(C)c1C(=O)O2` here?
The outcome was “inactive”.

And the Potency [2]?
Its Potency is “inactive”.

What about the Potency [3] of the same compound?
The Potency was “inactive”.

And the Potency [4]?
Its Potency is “inactive”.

And the Potency [5]?
Its Potency is “inactive”.

What about the Potency [6] of the same compound?
Its Potency is “inactive”.

And the Potency [19]?
The Potency was “inactive”.

What about the Potency [8] of the same compound?
Its Potency is “inactive”.

And the Potency [9]?
Its Potency is “inactive”.

And the outcome [10]?
The outcome was “inactive”.

What about the outcome [11] of the same compound?
The outcome was “inactive”.

And the Potency [12]?
Its Potency is “inactive”.

What about the outcome [13] of the same compound?
Its outcome is “inactive”.

And the outcome [14]?
The outcome was “inactive”.

And the Potency [15]?
Its Potency is 8.31 µM (active).

And the Potency [16]?
The Potency was “inactive”.

What about the Potency [17] of the same compound?
The Potency was “inactive”.

What about the Potency [18] of the same compound?
Its Potency is 7.41 µM (active).

Which outcome [1] does the source give for `C/C=C(/C)c1c(Cl)c(OC)c(C)c2c1Oc1c(Cl)c(O)c(Cl)c(C)c1C(=O)O2` here?
The outcome was “inactive”.

And the Potency [2]?
The Potency was “inactive”.

And the Potency [3]?
Its Potency is “inactive”.

And the Potency [5]?
The Potency was “inactive”.

And the Potency [6]?
Its Potency is “inactive”.

What about the Potency [8] of the same compound?
Its Potency is “inactive”.

And the Potency [9]?
Its Potency is “inactive”.

And the outcome [10]?
Its outcome is “inactive”.

What about the outcome [11] of the same compound?
The outcome was “inactive”.

And the Potency [12]?
Its Potency is “inactive”.

What about the outcome [13] of the same compound?
Its outcome is “inactive”.

What about the outcome [14] of the same compound?
The outcome was “inactive”.

What about the Potency [15] of the same compound?
The Potency was 2.63 µM (active).

What about the Potency [16] of the same compound?
Its Potency is “inactive”.

And the Potency [17]?
The Potency was “inactive”.

What about the Potency [18] of the same compound?
The Potency was 3.71 µM (active).
